Data from PubChem BioAssay (EPA / NIEHS).
Calls of active or inactive are those of the source. Rule for the calls: active = hit-call score of the fitted dose curve at least 0.9, where 1 is the maximum; inconclusive = response in the unintended direction; inactive = score below 0.9.

System: Thyroperoxidase (TPO), gene 54314
Experiment: CCTE_Simmons_AUR_rTPO: CCTE's Amplex UltraRed Assay for Thyroperoxidase (TPO) Inhibition, Simmons Lab (AID 2283662);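 for AC50: potency for loss of signal meaning inhibition of peroxidase activity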
Experimental: CCTE_Simmons_AUR_rTPO is a biochemical, single-readout assay that uses microsomes from rat thyroid gland in a tissue-based cell-free assay. Measurements were taken 0.5 hour after chemical dosing in a 384-well plate.CCTE_Simmons_AUR_rTPO is the assay component measured from the CCTE_Simmons_AUR_rTPO assay. It is designed to make measurements of thyroperoxidase (TPO) activity as detected with fluorescence intensity signals using the Amplex UltraRed technology as a form of enzyme activity reporter.Data from the assay component CCTE_Simmons_AUR_rTPO was analyzed at the endpoint, CCTE_Simmons_AUR_rTPO, in the positive analysis fitting direction relative to DMSO as the negative control and baseline of activity. Using a type of enzyme reporter, the Amplex UltraRed assay, loss-of-signal activity can be used to understand decreased peroxidase activity in the presence of excess […]. To generalize the intended target to other relatable targets, this assay endpoint is annotated to the oxidoreductase intended target family, where the subfamily is peroxidase.
As described previously (Paul et al., 2014), the AUR substrate was repurposed to detect peroxidase (ie, TPO) activity in the presence of excess H2O2 for the AUR-TPO assay. The reaction profile for the 384-well format AUR-TPO assay is scaled to an 80 ul assay volume containing 25 uM AUR, 300 uM H2O2, and 5 ug microsomal protein in 200 mM phosphate buffer. The assay concentration of thyroid microsomal protein was approximately […]. First, rat microsomes containing TPO and diluent 200mM potassium phosphate buffer were added to opaque, black 384-well plates (Greiner, BioExpress; Kaysville, Utah) using an automated liquid handler (BioTek MicroFlo; Winooski, Vermont) with a plastic 5 ul tubing cassette. Similarly, AUR was added next by automated liquid handling. Test compounds were administered using a HDRT as described earlier to achieve a 0.5% final DMSO concentration. Finally, H2O2 (300 uM, final concentration) was then added by the BioTek MicroFlo to initiate the reaction. Microplates were incubated at 37C in the dark for 30min. Plates were then shaken on a fluorescence plate reader (FLUOStar Optima, BMG LabTech; GmbH, Germany), and endpoint fluorescence (top read) was measured using 10 flashes per well at 544/590nm excitation/emission. Three biological replicates of technical singles were run for every chemical concentration tested. A titrated range of MMI served as a positive control for TPO inhibition on each plate of the AUR-TPO screening campaign. Test chemicals were administered as a titrated series of 8 concentrations from 5 nM up to 87.5 uM [final] for 30 minutes prior to single endpoint detection. Dimethylsulfoxide [DMSO] was used as the vehicle control. Methimazole [MMI] was used as the positive control and was administered as a titrated series of 8 concentrations from 1 nM up to 271 uM [final].

outcome, inactive:
CSc1nc2ccccc2s1, CCCCOC(=O)c1ccccc1O, CN(C)C(=S)N(C)C, OC(c1ccccc1)c1ccccc1, O=c1cc(O)cc[nH]1, COc1c[nH]ccc1=O, Oc1cccnc1, O=C(c1ccccc1)c1ccc(O)cc1, Cc1ccc(C=C2C(=O)C3(C)CCC2C3(C)C)cc1 (centres undefined), CCOC(=O)c1cccc(O)c1, OCc1ncccc1O

AC50, active:
C=CC1CNC(=S)O1 (centres undefined) 10600 nM, O=[N+]([O-])c1ccc2[nH]c(=S)[nH]c2c1 315 nM, O=c1[nH]c2ccccc2s1 31300 nM, O=C(NO)c1ccccc1O 358 nM, O=c1cccc(O)[nH]1 9010 nM, S=c1[nH]c2cc(Cl)ccc2s1 1540 nM, Cn1c(=S)[nH]c2ccccc21 503 nM, O=C1CC(c2ccc(O)cc2)Oc2cc(O)cc(O)c21 (centres undefined) 742 nM
